# From PubChem
# Only some compounds are listed: those with a hit (about 3.4% of all), similar ones and a draw of the others.
# TEAD-YAP inh: TEAD-YAP interaction inhibition, primary screen, TEAD-YAP interaction inhibitor project, luminescence, HEK-TIYL cells | inhibition, % at 9.12 µM | TEAD-Gal4/YAP UAS-luciferase luminescence | AID 1259422, 2018 | actives 1.4% (n = 640,000); in the data active means inhibition above about 32%;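 further: 0% = median of test compound wells and 100% = reference inhibitor wells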
# FBW7 activator: FBW7 E3 ligase activators, primary screen, biochemical, AlphaScreen, human. F-box/WD repeat-containing protein 7 (Homo sapiens), Q969H0. AlphaScreen FBW7–phospho-cyclin E peptide binding, activator screen. normalized activity (activation), % at 26.1 µM. actives 0.13% (n = 650,000); in the data active means normalized activity above about 1.9%;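 further: purified mutant Fbw7 with reduced substrate affinity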
# Target sequence (Q969H0 whole entry, looked up): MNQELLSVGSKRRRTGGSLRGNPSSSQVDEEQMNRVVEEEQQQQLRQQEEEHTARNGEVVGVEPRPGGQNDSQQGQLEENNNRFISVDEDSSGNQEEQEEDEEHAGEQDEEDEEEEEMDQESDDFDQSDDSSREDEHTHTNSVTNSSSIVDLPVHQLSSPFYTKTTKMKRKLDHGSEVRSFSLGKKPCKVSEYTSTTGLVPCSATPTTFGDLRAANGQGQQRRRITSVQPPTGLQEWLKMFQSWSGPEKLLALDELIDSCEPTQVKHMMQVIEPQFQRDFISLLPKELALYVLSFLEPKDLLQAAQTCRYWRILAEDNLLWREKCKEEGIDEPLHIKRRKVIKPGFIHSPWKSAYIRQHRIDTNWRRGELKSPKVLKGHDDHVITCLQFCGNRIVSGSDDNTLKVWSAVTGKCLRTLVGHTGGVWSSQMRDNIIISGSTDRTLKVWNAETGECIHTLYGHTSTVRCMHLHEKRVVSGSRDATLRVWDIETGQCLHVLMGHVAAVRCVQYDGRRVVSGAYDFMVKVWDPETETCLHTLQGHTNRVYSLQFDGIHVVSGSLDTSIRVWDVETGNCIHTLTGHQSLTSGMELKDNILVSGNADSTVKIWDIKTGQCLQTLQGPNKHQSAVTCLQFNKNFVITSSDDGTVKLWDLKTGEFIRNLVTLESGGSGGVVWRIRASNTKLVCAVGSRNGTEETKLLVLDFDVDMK
# GPR151 ag: activators of human GPR151, primary screen, cell-based, PathHunter beta-arrestin, luminescence; PathHunter beta-arrestin GPR151 cells; activation, % at 11.2 µM; actives 1% (n = 650,000); AID 1508602, 2020; in the data active means activation above about 4.9%;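 further: 0% = median of compound wells and 100% = cells with positive control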
# MITF inh: MITF inhibitors, primary screen, biochemical, AlphaScreen, human; AID 1259374, 2018; AlphaScreen MITF homodimerization, bead proximity signal; inhibition, % at 2.6 µM; actives 0.91% (n = 650,000); in the data active means inhibition above about 50%;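 further: 0% = vehicle wells with protein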
# MITF inh conf: MITF inhibitors, retest of hits, confirmation, biochemical, AlphaScreen, triplicate | AlphaScreen MITF homodimerization, biotin/His-MITF beads | inhibition, % at 2.6 µM | actives 16% (n = 4,700) | shares compounds with MITF inh | AID 1259372, 2018;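 active means inhibition above a cutoff derived from the DMSO control wells, cut at about 28% in these data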;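 further: 0% = MITF dimer wells with DMSO only; inhibitors lower the bead chemiluminescence by keeping MITF from dimerizing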
# AS interf ctr: AlphaScreen optical interference compounds, counter-screen for MITF inhibitor project, biochemical, triplicate; shares compounds with MITF inh; LysRS AlphaScreen counterscreen, signal interference; inhibition, % at 2.6 µM; actives 7.6% (n = 4,700);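 active means inhibition above a cutoff derived from the DMSO control wells, cut at about 30% in these data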
# * = called active by the depositor; . = not tested or not shown.
SMILES,TEAD-YAP inh,FBW7 activator,GPR151 ag,MITF inh,MITF inh conf,AS interf ctr
CS(=O)(=O)c1ccc2nc(NC(=O)COc3ccc(Cl)cc3Cl)sc2c1,-1,0,-1,74*,10,7
Cc1cc(Cl)ccc1OCC(=O)Nc1c(C)n(C)n(-c2ccccc2)c1=O,2,0,1,-8,.,.
CCOC(=O)CCN1C(=O)[C@H]2[C@H]3[C@H](O)[C@H](O)C/C(=N\NC(=O)OCc4ccccc4)[C@@H]3CC[C@H]2C1=O,.,0,1,11,.,.
C=CCc1ccccc1OCCCCN1CCN(C)CC1,-4,0,0,57*,-7,-4
COc1cc(S(=O)(=O)NCc2cccnc2)ccc1Cl,8,0,-1,1,.,.
COc1cc(CN2CCN(CC3CC4C=CC3C4)CC2)cc(OC)c1OC (stereo unspecified),11,0,0,56*,-3,0
COc1ccc(Br)cc1CN1CCN(C(=O)c2cccc(Cl)c2)CC1,-2,0,-1,53*,-2,12
CC(C)c1nc(N(C)S(C)(=O)=O)nc(-c2ccc(F)cc2)c1/C=C/[C@@H](O)C[C@@H](O)CC(=O)O,9,0,4,12,.,.
COc1ccc2c3c(c(=O)oc2c1C)CCCC3,-24,0,1,3,.,.
CCOC(=O)c1cc(NC(=O)Nc2c(C)n(C)n(-c3ccccc3)c2=O)c(C)nc1C,3,0,1,14,.,.
C=CCc1cc(Cl)ccc1OCCCCn1ccnc1,1,0,-1,68*,5,13
O=C(/C=C/c1cccc([N+](=O)[O-])c1)NC(=S)Nc1ccccc1C(=O)O,1,0,3,86*,-11,1
Cc1ccc(OCCCCN2CC(C)OC(C)C2)c([N+](=O)[O-])c1 (stereo unspecified),4,0,3,63*,-9,-5
Cc1ccc(C)c(NC(=O)CSC2=C(C#N)C(c3cccs3)C3=C(CC(C)(C)CC3=O)N2)c1 (stereo unspecified),-9,0,0,-5,.,.
CS(=O)(=O)N1CCC(N2CCN(Cc3ccccc3)CC2)CC1,-3,0,1,54*,7,20
Cc1cccc(NC(=O)CN(c2ccc(I)cc2)S(C)(=O)=O)c1,-75,0,0,71*,-2,0
Nc1n[nH]c(CC(=O)N(Cc2ccco2)C2(C(=O)Nc3ccccc3)CCCCC2)n1,-6,0,-1,66*,96*,101*
Cc1cc(C(=O)NCc2cc3ccccc3s2)nn1C,-19,0,0,2,.,.
O=[N+]([O-])c1cccc(CN2CCC(N3CCCCCC3)CC2)c1,1,1,3,67*,2,6
COc1ccc(CNCc2c(C(=O)O)c(C)n(Cc3ccccc3F)c2C)cc1,6,0,0,20,.,.
Cc1cc(Cl)c(OCCN2CCOCC2)c(Cl)c1,-7,0,-1,61*,-1,2
Cc1cc(C)c(S(=O)(=O)Nc2ccc(Br)cc2)cc1S(=O)(=O)Nc1ccc(Br)cc1,13,0,0,18,.,.
O=C(CCCn1c(SCC(=O)NC2CCCC2)nc2ccccc2c1=O)NCCCN1CCOCC1,-5,0,0,57*,-16,-8
CC(NS(=O)(=O)c1cc(Cl)ccc1Cl)C(=O)NC1CCCCC1 (stereo unspecified),2,0,-1,57*,-4,1
CSc1ccc(CN2CCOc3ccc(CN4CCN(C(C)=O)CC4)cc3C2)cc1,37*,0,1,88*,3,-2
SMILES,TEAD-YAP inh,FBW7 activator,GPR151 ag,MITF inh,MITF inh conf,AS interf ctr
CCCCCCCc1c2c(C)c(C(=O)OCC)nc-2cc2n1C(C)C(C)=C2C (stereo unspecified),29,0,1,3,.,.
COc1cc(CNC2CCCCC2)cc(OC)c1,16,0,-1,52*,-9,-10
CN1CCN(c2ccc(-c3cncc(-c4ccco4)n3)cn2)CC1,-23,1,-1,4,.,.
O=C(Nc1cc(NC(=O)c2cc(Br)ccc2I)ccc1Cl)c1ccccc1,-10,0,3,-15,.,.
O=S(=O)(NCC(c1cccs1)S(=O)(=O)c1ccccc1)c1cccs1 (stereo unspecified),2,0,-1,-2,.,.
O=C(O)Cn1nc(Cc2ccncc2)c2ccccc2c1=O,2,1,-1,16,.,.
